Compound activity (PubChem)
RAM network inh = blocks the yeast RAM network; S. cerevisiae dse1pr::URA3 reporter, 5-FOA growth OD615, 2 d; analog-sensitive cbk1-as2 kinase mutant strain; inhibition, % at 50 µM; 190,000 tested, 1.8% active;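 active = inhibition above a set limit, 3 SD over mean compound inhibition, cut at about 8.4% in these data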;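 also: inhibition rescues growth on 5-FOA so higher OD means more RAM inhibition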
L major viab = reduces viability of Leishmania major promastigotes; inhibition, % at 10 µM; resazurin fluorescence viability; 200,000 tested, 9% active; in the data active = inhibition above about 50%;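 also: promastigotes grown with compound for 44 hours at 28 °C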
WT yeast gro inh = growth inhibition of WT yeast, mitochondrial fusion screen | mitochondrial fusion phenotypic screen, WT strain | inhibition, % at 10 µM | 190,000 tested, 2.1% active | AID 1362; in the data active = inhibition above about 58%; tested in S. cerevisiae
CHOP inhibitor = inhibitors of CHOP induction in ER stress response; inhibition, % at 10 µM; AID 2732; CHO-K1 CHOP-promoter luciferase, tunicamycin-induced, 15-18 h; 220,000 tested, 3.8% active;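 active = compounds that reduced the stress-induced luciferase reporter signal by more than about 70% of percent inhibition, limit read from the data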
Large screens that a line does not name were inactive. An excerpt weighted towards active compounds, which were near 13% of everything screened.

CCCCn1c(=O)c2ccccc2c2ccccc2c1=O	CHOP inhibitor 75.8
CC1(C)CC(=O)C2=C(C1)Oc1nc3ccccc3cc1C2C(C#N)C#N (stereo unspecified)	L major viab 100
COc1cc(OC)cc(C(=O)/C=C2\Sc3ccccc3N2C)c1	none
CCCCn1c(CCC)nc([N+](=O)[O-])c1Sc1ccc(Cl)cn1	L major viab 75.4
N=c1c2c(n(Cc3cccc(Cl)c3)c3c1CCC3)CCCC2	L major viab 100, WT yeast gro inh 62
Oc1[nH]c2ccccc2c1C=Nc1ccc2c(c1)OCO2	none
C=C(C)COc1ccc(-c2nc(N)ncc2Oc2ccc(OC)cc2)c(O)c1	none
Cc1ccccc1Cn1nc(C)c(NC(=O)c2cc(CC(C)C)on2)c1C	none (no result: RAM network inh, L major viab, WT yeast gro inh)
COc1ccc(-c2nnc(Nc3nc4c(OC)cccc4s3)o2)c(OC)c1	L major viab 94
Cc1ccc(NS(=O)(=O)c2cccc(C(=O)N/N=C/c3ccc4c(c3)OCCO4)c2)c(C)c1	none
O=C(COC(=O)C1CCN(S(=O)(=O)c2ccccc2)CC1)NC(=O)c1ccc(OC(F)F)cc1	L major viab 57
CCCCOc1ccc(CCC(=O)N/N=C/c2ccco2)cc1	none (no result: RAM network inh, L major viab, WT yeast gro inh)
CC(=O)c1sc(NC(=O)c2cc3c(C)nn(-c4ccccc4)c3s2)nc1C	CHOP inhibitor 81.0
CCOC(=O)c1c(C)[nH]c(C)c1C(=O)CSc1ncccn1	none
CC(=O)c1cccc(NC(=O)C(OC(=O)c2ccccc2NS(=O)(=O)c2cccs2)c2ccccc2)c1 (stereo unspecified)	none
C=CCc1ccc(OCCCOc2ccc(C(=O)O)cc2)c(OC)c1	none
C=CCn1c(SCC(=O)NC23CC4CC(CC(C4)C2)C3)nc2cc(C(=O)O)ccc2c1=O	none
O=C(CNCc1ccccc1)Nc1ccc(F)cc1	none
COc1ccc(NS(=O)(=O)c2cc(NC(=O)c3cnc(C)cn3)ccc2N2CCCCC2)cc1	none
O=C(COC(=O)C1(c2cccc(F)c2)CCCC1)NCc1ccc2c(c1)OCO2	none
NCCCCCc1nnc(SCc2ccccc2Cl)o1	L major viab 99
Cc1ccc2c(c1)C(c1ccccc1)N(C(=O)c1ccc(Br)o1)CC(=O)N2 (stereo unspecified)	L major viab 95
COc1ccc2oc(=Nc3cc(F)ccc3F)c(C(N)=O)cc2c1	L major viab 59
C(=N\Nc1nc(-c2cccnc2)nc2ccccc12)/c1ccccc1	none (no result: RAM network inh, L major viab, WT yeast gro inh)
COc1cc(OC)cc(-c2nc3ccccc3c(=O)o2)c1	none
CN(C)CCOC(=O)C12CC3(C)CC(C)(CC(C)(C3)C1)C2	CHOP inhibitor 94
O=C(NCc1ccco1)C1CC(c2cc(C(F)(F)F)cc(C(F)(F)F)c2)=NO1 (stereo unspecified)	none (no result: RAM network inh, L major viab, WT yeast gro inh)
COc1ccccc1NC(=O)/C=C1\NC(=O)CS1	L major viab 88
CC(C)CNC(=O)Nc1ccc(F)c(Cl)c1	none
COc1ccc(-c2nc(C(N)=O)c3[nH]c(=O)n(-c4cccc(Cl)c4)c3n2)cc1OC	L major viab 60.2, CHOP inhibitor 95.3 (no result: WT yeast gro inh)
CN1CCN(CC(=O)N(Cc2c(C#N)c3ccccc3n2C)c2ccccc2)CC1	L major viab 100
Cc1c(NS(=O)(=O)c2cccc(C(=O)OCC(=O)N(C)C3CCCCC3)c2)c(=O)n(-c2ccccc2)n1C	none
COCCNc1ccc(N2C(=O)CCCC2=O)cc1[N+](=O)[O-]	none
Cc1ccc(C(=O)O)cc1NC(=S)NC(=O)c1ccc([N+](=O)[O-])c(C)c1	none
Cc1cc(NC(=O)c2ccc([N+](=O)[O-])cc2)n(C)n1	none (no result: RAM network inh, L major viab, WT yeast gro inh)
COCCN(C(=S)Nc1c(C)cccc1C)C(C)c1cccnc1 (stereo unspecified)	none
CCNC(=S)Nc1cc(OCC)c(NC(=O)c2cccs2)cc1OCC	none
O=C(COC(=O)CCC1CCCC1)Nc1ccc(Cl)cn1	CHOP inhibitor 72.6
COc1ccc(S(=O)(=O)Nc2cccc(N(C)S(C)(=O)=O)c2)cc1C	none
O=C(COC(=O)CNC(=O)c1ccco1)NCc1ccc(F)cc1	none
CCOc1cc(-c2nc(C)c(C(C)=O)n2O)ccc1OCC(=O)Nc1ccccc1	none
Cc1cccn2c(=O)c(/C=C(\C#N)C(N)=O)c(N3CCN(Cc4ccc5c(c4)OCO5)CC3)nc12	L major viab 65.0
NCCCNc1ccc([N+](=O)[O-])cc1C(F)(F)F	none
COc1ccccc1N(CC(O)Cn1c2ccccc2c2ccccc21)S(=O)(=O)c1ccccc1 (stereo unspecified)	L major viab 54.2
O=C(CSc1nnc(-c2ccncc2)n1Cc1ccco1)Nc1nccs1	none
C=CCn1cnc2c(c1=O)c1nc3ccccc3nc1n2/N=C/c1cc(OC)c(OC)c(OC)c1	L major viab 100
COc1cc(/C=N/NC(=O)COc2cccc(F)c2)ccc1OS(=O)(=O)c1ccc(C)cc1	L major viab 99
CC(C)c1nc(Cl)c(C#N)c2c1CCCC2	CHOP inhibitor 85
COc1cc(O)c(C(C)=O)c(CC(=O)O)c1	none (no result: RAM network inh, L major viab, WT yeast gro inh)
C(=N\Nc1nc2ccccc2[nH]1)/c1ccc2ncccc2c1	none (no result: RAM network inh, L major viab, WT yeast gro inh)
CCNC(=S)Nc1ccc(OCC)cc1	L major viab 65
O=C(NC12CC3CC(CC(C3)C1)C2)N1CCN(C2CCCCC2)CC1	L major viab 85
Cc1c(Cl)c([N+](=O)[O-])nn1Cc1ccc(C(=O)Nc2ccc(Cl)cn2)o1	none
C/C(=N\NC(=O)C(C)Oc1ccc([N+](=O)[O-])cc1)c1ccccn1 (stereo unspecified)	L major viab 100
COc1cccc(NC(=O)C(c2ccccc2)N2CCNC(=O)C2)c1 (stereo unspecified)	none
CCCCCCn1c(COc2ccccc2F)nnc1SCC(=O)N1c2ccccc2NC(=O)C1(C)C	L major viab 55
Cc1c(C(=O)NC(=S)Nc2ccccc2N2CCCC2)cccc1[N+](=O)[O-]	L major viab 87.2
Cc1sc2nc(CSc3nc4ccccc4c(=O)n3CCCN3CCOCC3)[nH]c(=O)c2c1C	none
C/C(=N\Nc1ccc([N+](=O)[O-])cc1[N+](=O)[O-])C(C)C(C)C (stereo unspecified)	RAM network inh 9.6
O=C(COc1ccccc1)NCC(=O)N/N=C/c1ccco1	L major viab 56
COc1ccccc1CN1CCNC(=O)C1CC(=O)NC1Cc2ccccc2C1 (stereo unspecified)	none
O=c1c(-c2cnn(-c3ccccc3)c2)coc2cc(O)ccc12	L major viab 96
CCc1ccc(C(=O)NCc2cnn(C)c2)s1	none
CC(C)(C)C1CCc2onc(C(=O)Nc3cccnc3)c2C1 (stereo unspecified)	none
COc1ccc(NC(=O)CSc2ncccc2C(=O)OC(C)C)cc1OC	CHOP inhibitor 70.6
CCOc1ccccc1/C=C(/NC(=O)c1ccccc1)C(=O)NC(C)c1ccccc1 (stereo unspecified)	none
COc1ccc(CCNC(=O)Cn2c([N+](=O)[O-])cnc2C)cc1OC	none
Cc1ccc(C(=O)c2cc([N+](=O)[O-])ccc2N2CCCCC2)cc1C	RAM network inh 10.0
CCc1ccc(-c2nc(C(N)=O)c3[nH]c(=O)n(-c4ccccc4OC)c3n2)cc1	CHOP inhibitor 71.7
COC(=O)c1c(NC(NC(=O)C(C)(C)C)C(Cl)(Cl)Cl)sc2c1CCC2 (stereo unspecified)	L major viab 51, WT yeast gro inh 71, CHOP inhibitor 78
CC(C)Sc1nnc(CNC(=O)C23CC4CC(CC(C4)C2)C3)n1Cc1ccccc1	none
COc1cc2cccc(OC)c(=O)c2c(O)c1OC	none
